Screening data: PubChem BioAssay, Buhrlage Lab, Dana-Farber Cancer Institute and Novartis Institutes for BioMedical Research (Cambridge, Mass)
OTUD3 inh – human OTUD3 deubiquitinase inhibition; Q5T2D3; purified OTUD3, Ub-rhodamine fluorescence, 2 h; inhibition, % at 25 µM; 0.7% of 47,000 active; AID 1645858
USP30 block – human USP30 deubiquitinase inhibition. 5.3% of 47,000 active. Q70CQ3. inhibition, % at 25 µM. purified USP30, Ub-rhodamine cleavage fluorescence
USP17 inh – inhibitors of human USP17 deubiquitinase; A8MUK1; purified USP17, Ub-rhodamine cleavage fluorescence, 3 h; inhibition, % at 50 µM; 6.5% of 47,000 active
Target sequence (A8MUK1 whole entry, looked up): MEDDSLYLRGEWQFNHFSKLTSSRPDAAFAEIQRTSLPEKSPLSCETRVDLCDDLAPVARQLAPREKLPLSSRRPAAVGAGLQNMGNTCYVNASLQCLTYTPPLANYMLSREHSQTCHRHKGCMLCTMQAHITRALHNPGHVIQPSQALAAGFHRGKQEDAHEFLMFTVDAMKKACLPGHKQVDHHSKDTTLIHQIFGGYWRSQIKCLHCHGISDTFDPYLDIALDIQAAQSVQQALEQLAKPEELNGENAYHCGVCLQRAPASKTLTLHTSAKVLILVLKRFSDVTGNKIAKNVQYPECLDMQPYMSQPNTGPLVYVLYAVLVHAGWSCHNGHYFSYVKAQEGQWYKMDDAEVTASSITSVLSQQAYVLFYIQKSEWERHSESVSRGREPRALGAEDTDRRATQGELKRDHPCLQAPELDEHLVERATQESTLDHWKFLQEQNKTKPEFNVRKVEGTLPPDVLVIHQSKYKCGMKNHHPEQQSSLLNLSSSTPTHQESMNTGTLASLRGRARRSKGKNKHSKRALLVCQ
USP28 inh – human USP28 deubiquitinase inhibition | Q96RU2 | purified USP28, Ub-rhodamine cleavage fluorescence, 30 min | inhibition, % at 25 µM | 3% of 47,000 active
Hits are given with their value; i = inactive; nt = no result shown. Rows were chosen to be rich in hits. Some 11% of all compounds tested hit in one or more screens of this group. Cut-off read from the data, not from the text of the source: active = inhibition above about 30%; inactive = the rest.

SMILES	OTUD3 inh	USP30 block	USP17 inh	USP28 inh
CC(C)(C)c1ccc(NC(=O)CCn2ccc(=O)[nH]c2=O)cc1	i	40	i	i
CCC(NS(=O)(=O)c1ccc(Cl)c(OC)c1)C12CC3CC(CC(C3)C1)C2 (stereo not drawn)	i	i	i	i
CCc1nc(-c2c(C)cc(C)nc2NC(=O)c2ccccc2C)no1	i	i	i	i
CCn1c(=O)n(CC(=O)c2ccccc2)c2c(C(N)=O)nc(-c3ccc(C)o3)nc21	i	i	34.1	i
COc1cccc(C(=O)NCC(=O)Nc2nc3ccccc3[nH]2)c1	i	i	59	i
CC(=O)c1cccc(NC(=O)C(=O)c2cn(CC(=O)N3CCOCC3)c3ccccc23)c1	i	i	i	i
COCCCN1CCS(=O)(=O)c2c(Cl)c(F)nc(Oc3ccc(C#N)cc3)c21	i	i	79.5	i
COc1cc(NC(=O)c2cccnc2)ccc1NC(=O)c1cc2ccccc2o1	i	i	39.0	i
COc1ccc(N(C(C)=O)C2(C(=O)Nc3c(C)cccc3C)CCCCC2)cc1	i	i	i	i
COC(=O)c1ccc(NC(=O)c2ccc(COc3cc(Cl)ccc3Cl)cc2)cc1	i	i	47	i
COc1ccc(-c2cc(C(=O)OCC(=O)Nc3cc(C)on3)c3ccccc3n2)cc1OC	i	i	30	i
O=C(c1cn[nH]c1C1CCN(S(=O)(=O)c2ccc(F)c(F)c2)CC1)N1CCCC1	i	i	i	i
Cc1cc(C)c2nc(N3CCCC(C(=O)NCc4ccccc4C)C3)sc2c1 (stereo not drawn)	i	i	33	i
COc1ccc(NC(=O)c2[nH]nc3c2CCc2ccccc2-3)c(OC)c1	i	i	i	i
NS(=O)(=O)c1ccc(NC(=O)c2ccc3ncsc3c2)cc1	i	i	i	i
CS(=O)(=O)c1ccc(Cl)c(NC(=O)COC(=O)c2ccc3[nH]c4c(c3c2)CCCC4)c1	i	35	nt	i
CC(C)N1CC[C@@H]2[C@H]1C(=O)NC[C@H](CCC(=O)N1CCN(c3ccccn3)CC1)N2C	i	39	i	42
COc1ccccc1CNC(=O)C1CCCN(c2nc3c(C)cc(C)cc3s2)C1 (stereo not drawn)	i	i	i	i
CS(=O)(=O)N1CCc2cc(C(=O)Nc3ccc(Cc4ccncc4)cc3)ccc21	i	i	i	75
O=C(Nc1ccc(-c2nccs2)cc1)c1ccccc1Cl	i	i	i	i
CCn1c(=O)n(CC(=O)c2ccc(F)cc2)c2c(C(N)=O)nc(-c3ccc(C)o3)nc21	i	i	34.2	i
O=C1Oc2nc3ccccc3cc2CN1Cc1ccco1	i	i	52.4	i
CC(Oc1nncc2ccccc12)C(=O)Nc1ccc(S(=O)(=O)N2CCCC2)cc1 (stereo not drawn)	i	i	i	i
O=C(NCCN1CCN(C(=O)c2c(F)cccc2F)CC1)C(=O)Nc1ccc(F)cc1	i	i	i	i
CCOC(=O)c1ccc(NC(=O)Cn2cnc3c(nc4n3CCCCC4)c2=O)cc1	i	49	i	i
SMILES	OTUD3 inh	USP30 block	USP17 inh	USP28 inh
COC1=C(C)C(C)(O)c2[nH]c3ccccc3c2C1=O (stereo not drawn)	i	i	41.6	i
Cc1ccc(Cn2nc(C)c3cc(C(=O)NC4=NCCS4)sc32)cc1	i	i	i	i
CCOc1ccc(NC(=O)CSc2cc(=O)n(C)c3cc(Cl)ccc23)cc1	i	i	46.5	i
CC(=O)N[C@@H]1C[C@@H](Oc2cccc(F)c2)[C@H](O)[C@H]1N1CCCC1	i	i	i	i
COc1ccc(-c2nnc(SC(C(=O)c3ccccc3)c3ccccc3)o2)cc1 (stereo not drawn)	i	i	i	i
CC(=O)N1CCCC(c2cccc(Nc3nnc(C)s3)n2)C1 (stereo not drawn)	i	i	i	i
Cn1cccc1C(=O)Nc1cnn(-c2ncc(N3CCCC3)cn2)c1	i	i	31	i
CC(C)c1ccc(OCC(=O)NCC2(N3CCN(C)CC3)CCCCC2)cc1	i	30.3	i	i
N#Cc1ccccc1Cn1c(=O)n(Cc2ccco2)c(=O)c2ccccc21	i	33.4	53.7	37.9
COc1ccc(-n2cc(C(=O)NCCc3ccc(F)cc3)nn2)cc1	i	i	i	i
COc1ccccc1-c1cc2n(n1)CCN(C(=O)c1cc3ccccc3n1C)C2	i	i	i	i
Cc1nn(C)c(C)c1CC(=O)Nc1nnc(C2CCCCC2)s1	i	i	i	41
CC(O)(CS(=O)(=O)Cc1ccccc1)C(=O)Nc1cccc(C(F)(F)F)c1 (stereo not drawn)	i	i	i	i
